Assay results reported in PubChem BioAssay (EPA / NIEHS).
Inconclusive results are not listed. Calls of active or inactive are those of the source. The calls were made as follows, unless noted: active = hit-call score of the fitted dose curve at least 0.9, where 1 is the maximum; inactive = score below 0.9.

Tests used:
[1] = CCTE_Shafer_MEA_acute_interburst_interval_mean: CCTE's Neural Acute Assay for Mean Interburst Interval, Shafer Lab (AID 2284016);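 also: percent change of mean interburst interval versus each well's own pre-dose baseline; curves fitted for decrease in interburst interval relative to DMSO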
Summary of the method: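 Percent change in mean single-electrode interburst interval was calculated per well from 40 min recordings before and after compound (0.03-40 uM). Recordings were made at 37 C on rat cortical cultures at DIV 13 or 15, with spikes detected at 8x rms threshold.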

[2] = CCTE_Shafer_MEA_acute_burst_percentage_mean: CCTE's Neural Acute Assay for Percentage of Spikes in a Burst, Shafer Lab (AID 2284017);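 as to AC50: curve fitted for loss of signal so potency reflects decreased burst percentage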
Summary of the method: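 Well-level mean burst percentage from a 40-min recording after compound (0.03-40 uM) expressed as percent change from a 40-min baseline at 37C. Cultures: primary rat cortical neurons on MEA, dosed on DIV 13 or 15; fitted downward relative to DMSO.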

[3] = CCTE_Shafer_MEA_acute_burst_percentage_std: CCTE's Neural Acute Assay for Standard Deviation of Burst Percentage, Shafer Lab (AID 2284018);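 also: fitted in the negative direction so actives lower burst percentage SD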
Summary of the method: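 Rat primary cortical neurons on 48-well MEAs, DIV 13 or 15, 37 C. 40-min baseline then 40-min recording with compound (0.03-40 uM); well-level SD of per-electrode burst spike percentage, expressed as percent change from baseline.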

[4] = CCTE_Shafer_MEA_acute_per_network_burst_electrodes_number_mean: CCTE's Neural Acute Assay for Mean Number of Electrodes in a Network Burst, Shafer Lab (AID 2284021);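 also: curves fitted for decreases only so hits reduce electrodes per burst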
Summary of the method: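 Rat primary cortical neurons on 48-well MEAs, DIV 13 or 15, were treated at 0.03-40 uM. Spikes were detected at 8x rms noise and recorded at 37 C. The mean electrodes per network burst in a 40 min exposure recording was expressed as percent change from a 40 min baseline.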

[5] = CCTE_Shafer_MEA_acute_cross_correlation_HWHM: CCTE's Neural Acute Assay for Cross Correlation at Half Width at Half Maximum, Shafer Lab (AID 2284026);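 also: percent change per well from pre-dose baseline in spike cross-correlogram half width; hits are a decrease in cross-correlogram half width relative to DMSO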
Summary of the method: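 Rat primary cortical neurons on 48-well MEA plates; 40-min baseline and 40-min post-exposure recordings at 37 C on DIV 13 or 15, compounds 0.03-40 uM. Spikes detected at 8x rms noise; percent change in cross-correlogram HWHM per well vs baseline.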

[6] = CCTE_Shafer_MEA_acute_synchrony_index: CCTE's Neural Acute Assay for Synchrony, Shafer Lab (AID 2284027);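 also: network synchrony index of spontaneous spiking in primary rat cortical neurons on MEAs; fitted for loss of signal so actives lower synchrony relative to DMSO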
Summary of the method: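 Spontaneous firing of mature rat cortical networks is captured extracellularly on microelectrode arrays at 37 C, with wells needing ≥10 active electrodes. Each compound (0.03-40 uM) is judged by the change in synchrony index from baseline over 40 min.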

[7] = CCTE_Shafer_MEA_acute_LDH: CCTE's Lactate Dehydrogenase Assay for Cytotoxicity in the Neural Acute Assay, Shafer Lab (AID 2284086; active = hit-call score of the fitted dose curve at least 0.9, where 1 is the maximum;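 also: active means LDH release rises above DMSO vehicle level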)
Summary of the method: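 Released lactate dehydrogenase, read at 490 nm, indicated cytotoxicity after acute 40-min compound treatment of rat cortical neuron networks grown on 48-well MEA plates.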

[8] = CCTE_Shafer_MEA_dev_firing_rate_mean: CCTE's Neural Network Formation Assay for Mean Firing Rate, Shafer Lab (AID 2284031);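 as to AC50: curve fitted for loss of firing so AC50 reflects decreased mean firing rate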
Summary of the method: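 Developing rat cortical networks on MEA plates undergo 12-day compound exposure. Firing frequency, averaged across active electrodes, is integrated as area under the curve over four recording days, referenced to DMSO.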

[9] = CCTE_Shafer_MEA_dev_per_burst_spike_percent: CCTE's Neural Network Formation Assay for Percent of Spikes in a Burst, Shafer Lab (AID 2284032);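 as to AC50: fitted as a decrease in burst spike percentage below DMSO baseline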
Summary of the method: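 Rat primary cortical neurons on 16-electrode MEA wells, dosed from plating day 0 for 12 days with renewal on DIV 5 and 9; spikes-in-bursts percentage averaged over bursting electrodes, collapsed as AUC across days 5, 7, 9, 12; loss direction versus DMSO.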

[10] = CCTE_Shafer_MEA_dev_active_electrodes_number: CCTE's Neural Network Formation Assay for Number of Active Electrodes, Shafer Lab (AID 2284040; active = hit-call score of the fitted dose curve at least 0.9, where 1 is the maximum;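 as to AC50: potency for loss of active electrodes versus DMSO so lower counts are hits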)
Summary of the method: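 Rat cortical primary cultures, 1.5 x 10^5 cells/well, PEI-coated MEA, laminin drop. Continuous exposure DIV 0–12; full media/compound change DIV 5, 9. Readout: electrodes with mean firing ≥5 spikes/min; AUC across days; loss vs DMSO.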

[11] = CCTE_Shafer_MEA_dev_per_burst_interspike_interval: CCTE's Neural Network Formation Assay for Burst Interspike Interval, Shafer Lab (AID 2284044);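 also: mean spike spacing inside bursts as AUC over recordings on days 5 7 9 12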;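 as to AC50: potency for a decrease of within-burst interspike interval below DMSO level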
Summary of the method: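 Primary rat cortical neurons on 48-well MEA plates, exposed from day 0 through day 12, treatment renewed at DIV 5 and 9. Within-burst interspike interval recorded days 5, 7, 9, 12, well-averaged, summarised as AUC; negative fit versus DMSO.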

[12] = CCTE_Shafer_MEA_dev_burst_duration_mean: CCTE's Neural Network Formation Assay for Mean Burst Duration, Shafer Lab (AID 2284045);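 as to AC50: curve fitted for loss meaning shorter burst duration than DMSO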
Summary of the method: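 Primary rat cortical neurons on 48-well 16-electrode MEA plates, exposed from day 0 with renewal at DIV 5 and 9; spontaneous activity recorded on days 5, 7, 9, 12. Well-mean burst duration across bursting electrodes, collapsed as trapezoidal AUC; DMSO baseline.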

[13] = CCTE_Shafer_MEA_dev_interburst_interval_mean: CCTE's Neural Network Formation Assay for Mean Interburst Interval, Shafer Lab (AID 2284046);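 also: well-mean interburst interval of bursting electrodes as AUC over four recording days; curve fitted for decrease in interburst interval relative to DMSO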
Summary of the method: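 Primary rat cortical neurons on PEI-coated 48-well MEA plates (laminin added with cells at plating) (16 electrodes/well), exposed from plating day 0 with renewal at DIV 5 and 9. Mean inter-burst interval averaged over bursting electrodes, AUC across days 5, 7, 9, 12; DMSO baseline.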

[14] = CCTE_Shafer_MEA_dev_inter_network_spike_interval_mean: CCTE's Neural Network Formation Assay for Mean Inter-network Spike Interval, Shafer Lab (AID 2284047)
Summary of the method: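 Mean time between consecutive network-spike peaks, recorded extracellularly (adaptive spike detection) on DIV 5, 7, 9 and 12, summarized as trapezoidal AUC. Rat cortical cultures on MEAs dosed continuously days 0–12, re-dosed at feeds; loss-of-signal fit relative to DMSO.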

[15] = CCTE_Shafer_MEA_dev_network_spike_number: CCTE's Neural Network Formation Assay for Number of Network Spikes, Shafer Lab (AID 2284048);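 also: synchronized bursts across electrodes counted on days 5 7 9 12 and integrated as AUC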;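 as to AC50: fit as a loss of signal meaning fewer network spikes than DMSO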
Summary of the method: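 Primary rat cortical neurons on PEI/laminin 48-well MEA plates, dosed from plating day 0 for 12 days, renewed at DIV 5 and 9. Network spike counts recorded DIV 5, 7, 9, 12, collapsed as trapezoidal AUC; DMSO baseline.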

[16] = CCTE_Shafer_MEA_dev_network_spike_peak: CCTE's Neural Network Formation Assay for Mean Number of Electrodes in Network Spike, Shafer Lab (AID 2284049);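 as to AC50: fitted for loss of signal meaning fewer electrodes in network spikes than DMSO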
Summary of the method: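 Network-spike peak electrode count from recordings on days 5, 7, 9 and 12 was combined as trapezoidal area under the curve. Rat cortical cultures were treated continuously from plating, with compound renewed at each feed (DIV 5, 9); fits versus DMSO.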

[17] = CCTE_Shafer_MEA_dev_spike_duration_mean: CCTE's Neural Network Formation Assay for Mean Spike Duration, Shafer Lab (AID 2284051);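 also: mean network spike duration pooled as area under curve over DIV 5 to 12 recordings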;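 as to AC50: potency for a decrease in mean network spike duration versus DMSO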
Summary of the method: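 Spontaneous activity was recorded on days 5, 7, 9 and 12 from rat cortical cultures grown on microelectrode arrays and dosed continuously from day 0, with media and compound renewed after the DIV 5 and 9 recordings. Network-spike duration was collapsed by area under the curve.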

[18] = CCTE_Shafer_MEA_dev_network_spike_duration_std: CCTE's Neural Network Formation Assay for Standard Deviation of Network Spike Duration, Shafer Lab (AID 2284052);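 also: hits are decreases in network spike duration SD versus DMSO vehicle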
Summary of the method: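 Network spike duration variability was collapsed across recordings on days 5, 7, 9 and 12 by trapezoidal area-under-curve and fitted downward against DMSO. Cultures were rat cortical neurons on PEI-coated MEA plates, dosed continuously from plating, refed with compound DIV 5/9.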

[19] = CCTE_Shafer_MEA_dev_per_network_spike_spike_number_mean: CCTE's Neural Network Formation Assay for Mean Number of Spikes in a Network Spike, Shafer Lab (AID 2284053);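 as to AC50: fitted as decrease in spikes per network spike relative to DMSO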
Summary of the method: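 Mean spike count within each network spike, taken in a 0.05 s window at its peak, was recorded on days 5, 7, 9 and 12 and integrated as trapezoidal area under the curve. Rat cortical cultures on MEA plates received continuous compound from day 0, refreshed at medium changes on DIV 5 and 9.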

[20] = CCTE_Shafer_MEA_dev_per_network_spike_spike_percent: CCTE's Neural Network Formation Assay for Percent of Spikes in a Network Spike, Shafer Lab (AID 2284054)
Summary of the method: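 Rat primary cortical neurons were grown on 48-well MEA plates (16 electrodes/well), exposed from plating day 0 through day 12, with treatment renewed on DIV 5 and 9. Percent of spikes within 0.05 s network-spike peaks was measured, summarised as AUC across days 5, 7, 9, 12.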

Measured: AC50

O=[N+]([O-])O
inactive: [1] | [2] | [3] | [4] | [5] | [6] | [7]

Cc1ccc(OP(=O)(Oc2ccc(C)cc2)Oc2ccc(C)cc2)cc1 (tested in a mixture with another compound)
active: [1] 7.32 µM | [2] 6.45 µM | [3] 3.66 µM | [4] 7.68 µM | [5] 8.25 µM | [6] 6.01 µM
inactive: all other assays above

CC1CCCC1.[C-]#[O+].[C-]#[O+].[C-]#[O+].[Mn]
not listed: [1] | [2] | [3] | [4] | [5] | [6] | [7]
inactive: all other assays above

COc1ccc(CO)cc1
inactive: [1] | [3] | [4] | [5] | [7]
active: [2] 3.79 µM | [6] 3.81 µM

CNC(=N[N+](=O)[O-])NCC1CCOC1 (stereo not given)
not listed: [1] | [2] | [3] | [4] | [5] | [6] | [7]
inactive: all other assays above

Oc1ccc(C2(c3ccc(O)cc3)c3ccccc3-c3ccccc32)cc1
active: [2] 24.8 µM | [3] 22.8 µM | [5] 28.1 µM | [6] 25.4 µM
inactive: [1] | [4] | [7]

CC1(C)[C@H](C(=O)O[C@H](C#N)c2cccc(Oc3ccccc3)c2)[C@@H]1C=C(Br)Br
active: [1] 2.09 µM | [2] 1.1 µM | [3] 2.72 µM | [5] 3.1 µM | [6] 0.866 µM | [8] 3.1 µM | [9] 7.16 µM | [10] 8.89 µM | [11] 15 µM | [12] 5.29 µM | [15] 0.853 µM | [16] 7.55 µM | [17] 6.4 µM | [18] 3.82 µM | [19] 3.96 µM | [20] 1.8 µM
inactive: [4] | [13] | [14] | [7]

CC(C)CCCCCCCOP(=O)(Oc1ccccc1)Oc1ccccc1
not listed: [1] | [2] | [3] | [4] | [5] | [6] | [7]
inactive: all other assays above
